Experimental data taken from PubChem BioAssay AID488969 (Vanderbilt High Throughput Screening Facility, 2010).
The full ranking holds about 110,000 compounds; the median of “z-score” is about -0.1, and the highest 2% start at about 2. The list comes from a sample in which the highest values are over-represented; it also holds similar structures and randomly drawn compounds. Activity calls are given as the source filed them.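 Rule for the calls: active = z-score in the third read window above 3 or below -3; inactive = the rest.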

Target: Metabotropic glutamate receptor 8 (Rattus norvegicus) (UniProt P70579)
Sequence (P70579 whole entry, looked up): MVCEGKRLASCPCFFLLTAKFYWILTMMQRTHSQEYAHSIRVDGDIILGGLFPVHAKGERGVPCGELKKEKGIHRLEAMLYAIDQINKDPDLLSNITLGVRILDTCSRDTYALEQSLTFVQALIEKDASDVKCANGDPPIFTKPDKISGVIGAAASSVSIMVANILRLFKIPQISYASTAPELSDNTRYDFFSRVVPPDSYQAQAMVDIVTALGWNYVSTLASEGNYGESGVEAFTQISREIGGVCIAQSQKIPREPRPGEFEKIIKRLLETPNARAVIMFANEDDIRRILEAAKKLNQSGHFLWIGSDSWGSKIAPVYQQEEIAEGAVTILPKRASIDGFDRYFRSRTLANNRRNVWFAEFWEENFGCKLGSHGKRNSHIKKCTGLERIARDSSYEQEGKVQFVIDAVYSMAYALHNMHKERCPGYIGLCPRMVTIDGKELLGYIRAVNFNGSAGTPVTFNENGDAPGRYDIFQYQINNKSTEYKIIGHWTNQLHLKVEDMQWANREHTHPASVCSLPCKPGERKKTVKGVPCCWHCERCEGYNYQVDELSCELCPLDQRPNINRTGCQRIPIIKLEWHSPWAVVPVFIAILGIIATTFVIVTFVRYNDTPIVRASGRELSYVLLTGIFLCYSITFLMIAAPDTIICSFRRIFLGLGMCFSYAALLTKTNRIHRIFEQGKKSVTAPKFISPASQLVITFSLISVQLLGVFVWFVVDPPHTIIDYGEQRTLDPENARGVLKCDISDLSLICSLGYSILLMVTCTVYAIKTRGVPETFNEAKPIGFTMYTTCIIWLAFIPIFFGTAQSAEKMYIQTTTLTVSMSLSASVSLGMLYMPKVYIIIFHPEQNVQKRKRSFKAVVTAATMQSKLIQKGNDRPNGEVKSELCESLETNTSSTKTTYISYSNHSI
Test: mGluR8 Gi/Go-coupled signaling modulation – cell-based, rat, thallium flux, HTS, primary screen (AID 488969)
Conditions: HEK293 rat mGluR8, GIRK (G protein-gated inwardly rectifying potassium channel) thallium flux, FluoZin2; at 10 µM; stronger effect = higher value; submaximal glutamate (EC20) added with thallium

| SMILES | z-score |
| --- | --- |
| COc1cc2[nH]c(=S)n(Cc3ccco3)c(=O)c2cc1OC | -0.209 |
| CCCCCOC(=O)Cn1c(N2CCOCC2)nc2c1c(=O)[nH]c(=O)n2C | -0.228 |
| CC1=C(C(N)=O)C(c2cccs2)n2nc(-c3cccc(Cl)c3)nc2N1 (configuration not stated) | 2.14 |
| CC1(C)CN=C(N2CCN(c3ncnc4sc5c(c34)CCCC5)CC2)S1 | 5.02 (active) |
| COc1ccc(/C=C/C(=O)Nc2nc(N)n(-c3ccccc3)n2)cc1 | -0.0927 |
| CCNC(=O)C1CCCN1S(=O)(=O)c1ccc(C)cc1 (configuration not stated) | -0.513 |
| O=C(CSc1cccc2cccnc12)OCC(=O)c1ccc(Br)cc1 | -0.113 |
| CCCn1c(O)c(N=NC(=O)c2ccco2)c2ccccc21 | 3.17 (active) |
| c1ccc(-c2oc3ncnc(NCCCn4ccnc4)c3c2-c2ccccc2)cc1 | 0.609 |
| CCOC(=O)c1c(-c2ccccc2)csc1NC(=O)C1CCCO1 (configuration not stated) | -0.568 |
| CCCCC(=O)Nc1ccccc1C(=O)N1CCOCC1 | 0.0261 |
| CC(=O)c1ccc(NC(=O)COC(=O)CCC(=O)c2cccs2)cc1 | 0.114 |
| CCOc1ccc(Cl)cc1CNCCNCC(C)O (configuration not stated) | 2.17 |
| COc1ccc(CC(=O)NNC(=O)CSc2nnc(Cc3ccc(OC)cc3)n2-c2ccccc2)cc1 | -0.277 |
| c1ccc(COc2cccc(CNn3cnnc3)c2)cc1 | -0.177 |
| CCCOc1ccc(C2/C(=C(\O)c3c(C)[nH]c(C(=O)OC)c3C)C(=O)C(=O)N2CCN(C)C)cc1 (configuration not stated) | 0.491 |
| N=c1ncn(CC(O)CO)c2nc(N3CCOCC3)[nH]c12 (configuration not stated) | -0.0516 |
| CC(C)CNC(=S)Nc1ccc(Oc2ccccc2)cc1 | 2.69 |
| O=C(NNC(=O)c1cccnc1SCc1cccc([N+](=O)[O-])c1)c1ccc(F)cc1 | 0.33 |
| CCN(CC)S(=O)(=O)c1ccc(N2CCOCC2)c(NS(=O)(=O)c2ccc(C)cc2)c1 | -0.152 |
| COc1cc(-c2nnc(-c3cccs3)o2)cc(OC)c1OC | 2.27 |
| COc1ccc(/C=C/C(=O)c2sc(-c3ccccc3)nc2C)cc1 | 0.276 |
| O=C1C(C=NCc2ccccn2)=C(O)c2ccccc21 | -0.00613 |
| CN(C)CCn1c(=S)[nH]c2ccccc2c1=O | -0.191 |

| SMILES | z-score |
| --- | --- |
| CC(C)OCCCn1c(=S)[nH]c2cc3c(cc2c1=O)OCO3 | 6.19 (active) |
| Fc1cc(F)c2nc(N3CCCCC3)sc2c1 | -0.14 |
| CC(C)OCCCNC(=O)C(C)Oc1ccccc1 (configuration not stated) | -0.305 |
| CCCCCCC1CC(CSc2ncn[nH]2)OC1=O (configuration not stated) | -0.0128 |
| CCS(=O)(=O)NCCc1csc(-c2ccccc2)n1 | -0.276 |
| Cc1cccc(NC(=O)c2sc(NC(=O)COc3ccccc3)c(C#N)c2C)c1C | -0.152 |
| Cc1ccc(-c2cnc(NC(=O)CCC(=O)N(C)Cc3ccccc3)n2C)cc1 | -0.765 |
| CCc1cc2c(=O)c(-c3cnn(-c4ccccc4)c3)c(C)oc2cc1OCC(=O)Nc1ccc(F)c(F)c1 | 0.0216 |
| Cc1ccccc1NC1C=CS(=O)(=O)C1 (configuration not stated) | -0.358 |
| Cc1cc(C)c(S(C)(=O)=O)c(Oc2ccccc2C)n1 | -0.0363 |
| O=C(CCc1nc(-c2ccc(Cl)cc2)no1)OCc1ccc(Br)cc1 | -0.0119 |
| S=c1[nH]nc(CSCc2ccc(Cl)cc2Cl)n1-c1ccccc1 | 15.5 (active) |
| Cc1noc(/C=C/N(C)C)c1S(=O)(=O)N1CCCC(C(=O)NCc2ccc(F)cc2)C1 (configuration not stated) | 2.21 |
| CC(C)C(=O)Nc1cccc(NC(=O)c2cc3ccccc3o2)c1 | 7.7 (active) |
| COc1cccc(C(=O)OCc2ccccc2C#N)c1O | -0.163 |
| CCCOc1ccc(N2C(=O)CC(SC(=NC)Nc3ccc(F)cc3)C2=O)cc1 (configuration not stated) | -0.0553 |
| Cc1cc(N/C=C\c2nnnn2-c2ccccc2)no1 | -0.374 |
| N#Cc1nc(COc2cccc(Cl)c2)oc1N1CCCC1 | -0.382 |
| CCN(CC)S(=O)(=O)c1ccc(N2CCOCC2)c(NC(=O)Cc2ccc(Cl)cc2)c1 | 0.141 |
| COc1cc(/C=N\NC(=O)c2ccc(=O)[nH]n2)cc(OC)c1OC | 0.00269 |
| CN(C)/C=C1/N=C(c2ccccc2)OC1=O | -0.23 |
| COc1ccccc1NC(=O)C(Sc1ccccc1)c1ccccc1 (configuration not stated) | 0.792 |
| COC(=O)[C@H](C)NC(=O)Nc1cccc(C)c1 | -0.0554 |
| COc1ccccc1NC(=O)c1sc2nc(-c3ccco3)ccc2c1N | 0.132 |

| SMILES | z-score |
| --- | --- |
| COc1ccc(S(=O)(=O)N[C@@H](Cc2ccc(Cl)cc2)C(=O)N2CC[C@@]3(O)CCCC[C@H]3C2)cc1 | -0.0964 |
| c1ccc(Oc2cccc(CN3CCCCC3)c2)cc1 | -0.282 |
| S=c1[nH]ccn1-c1cccc(Cl)c1 | 2.29 |
| COc1ccc(/C=C/C(=O)NC(=S)NN2CCCCC2c2cccnc2)cc1OC (configuration not stated) | 0.0576 |
| S=C(NN=C1CCCCCC1)Nc1ccc(Cl)cc1 | 9.7 (active) |
| O=C(Nc1ccccc1)c1ccc(S(=O)(=O)NCc2ccco2)cc1 | -0.18 |
| COc1cc(C2N(c3ccc(F)cc3)C(=O)C3CCCN32)cc(OC)c1OC (configuration not stated) | 0.416 |
| COc1ccc(CCNC(=O)CSc2nnc(CNC(=O)c3ccco3)o2)cc1OC | 0.382 |
| Oc1c(C=NCc2ccncc2)sc2ccccc12 | 2.11 |
| N#CCCN(Cc1ccccc1)C(=S)Nc1ccccc1 | -0.262 |
| Cc1ccc(NC(=O)c2ccc3c(c2)N(CC(=O)N2CCCCC2)C(=O)C(C)(C)O3)cc1 | -0.4 |
| COc1cccc(NC(=O)CCCn2c(=S)[nH]c3ccccc3c2=O)c1 | 3.39 (active) |
| CCOc1ccc2nc(SCc3ccccc3C#N)sc2c1 | -0.141 |
| N=c1n(CCN2CCCCC2)c2ccccc2n1CC(O)COc1ccccc1 (configuration not stated) | 1.11 |
| CN(C)C(=O)C(=O)c1c(-c2ccccc2)cc2ccccn12 | -0.294 |
| Clc1ccc(Cn2ncc3c(N4CCCCC4)ncnc32)cc1 | -0.535 |
| COc1ccc(-n2cc(C(=O)O)c3ccccc3c2=O)cc1 | 2.28 |
| O=C(Nc1cc(Cl)ccc1N1CCCCC1)c1cccs1 | -0.311 |
| COC(=O)c1sc(Nc2ccccc2)nc1C | -0.75 |
| COc1ccccc1NC(=O)Cc1nn(C)c(=O)c2ccccc12 | -0.677 |
| O=c1cc(CSc2nnc(-c3ccccc3)o2)c2ccccc2[nH]1 | 0.487 |
| Cc1ccc(-n2nnnc2SCC(=O)c2ccc3c(c2)NC(=O)CO3)c(C)c1 | -0.0959 |
| O=C(NC(NC(=O)c1ccccc1)C(=O)c1ccccc1)c1ccccc1 | -0.143 |
| CC(NC(=O)c1ccc(F)cc1)c1nc2ccccc2n1Cc1ccccc1F (configuration not stated) | -0.254 |

| SMILES | z-score |
| --- | --- |
| CCCCCCOC(=O)/C=C/c1c(C)[nH]c(=O)[nH]c1=O | -0.139 |
| COC(=O)c1sc(NC(=O)COc2cccc(C)c2)nc1C | -0.0129 |
| O=C(NC(Nc1nc2ccc([N+](=O)[O-])cc2s1)(C(F)(F)F)C(F)(F)F)c1cccnc1 | 0.978 |
| CCc1nnc(NC(=O)C2CCCN2S(=O)(=O)c2ccc(F)cc2)s1 (configuration not stated) | 0.145 |
| N#CCCn1cc(C(CC(=O)c2ccccc2)C(=O)O)c2ccccc21 (configuration not stated) | -0.0596 |
| CC1CCc2c(sc(NC(=O)CSc3ncnc4c3cnn4-c3ccccc3Cl)c2C#N)C1 (configuration not stated) | -0.899 |
| CN1C2C=C3C(C#N)=C(N)C(C#N)(C#N)C(c4ccc(Br)cc4)C3C1CC2 (configuration not stated) | 0.361 |
| Cn1c(=O)c2c(nc(NCCO)n2C)n(C)c1=O | 0.204 |
| Cc1ccc(NC(=O)C(c2ccccc2)C2CCCC2)cc1 (configuration not stated) | 3.36 (active) |
| COCc1nnc(NC(=O)c2ccc(S(=O)(=O)N3CCCCCC3)cc2)o1 | -0.164 |
| CN(Cc1ccccc1)C(=O)CCn1c(=O)oc2ccccc21 | 2.02 |
| Cc1cc(-c2ccc(F)cc2)nc2cc(C(N)=O)nn12 | 0.242 |
| Cc1cc(C)n2nc(C(=O)NCc3ccccc3)cc2n1 | 0.128 |
| CCC/C(=N/NC(=O)c1cccc(Cl)c1)c1ccccc1 | 5.45 (active) |
| Cc1nc(NC(=O)CSc2ccc(-c3nc4ccccc4[nH]3)cn2)sc1C | -0.0534 |
| CCC(=O)NC(=S)Nc1ccccc1C(=O)OC | -0.308 |
| C1CCC2(CC1)OCC1(CO2)COC2(CCCCC2)OC1 | 3.83 (active) |
| COc1ccc(CCCC(=O)NC2CCCCC2)cc1 | -0.301 |
| COc1cc(CCN2C(=O)c3cccc4cccc(c34)C2=O)c(S(=O)(=O)N2CCCCCC2)cc1OC | -0.297 |
| C=C(C)CNC(=S)N/N=C1\CCCCc2ccccc21 | 3.15 (active) |
| COc1ccc2nc(SCc3cnc(C)nc3N)[nH]c2c1 | 0.0366 |
| O=C(NCCc1c[nH]c2ccccc12)c1cc2sccc2n1Cc1ccccc1 | -0.216 |
| Fc1cc(F)c2nc(Nc3nc4c(F)cccc4s3)sc2c1 | 9.18 (active) |
| Nc1nonc1C(=O)NCCNCc1cc(Br)ccc1OCc1ccccc1F | 4.61 (active) |

| SMILES | z-score |
| --- | --- |
| Cc1ccc2nc3sc(C(=O)NCc4ccco4)c(N)c3cc2c1 | -0.222 |
| CC1CCc2nc(NC(=O)Nc3ccc4c(c3)OCO4)sc2C1 (configuration not stated) | -0.337 |
| CC(=O)/C(=N\Nc1ccccc1)Sc1nnc(-c2ccccc2)n1-c1ccccc1 | -0.24 |
| O=C(CCC(=O)N1CCc2ccccc21)N1CCc2ccccc21 | -0.329 |
| COCc1nnc(NC(=O)c2ccco2)s1 | 0.76 |
| CCOc1ccc(CNc2ncnc(N)n2)cc1 | -0.398 |
| CCOC(=O)C1CCCN(Cc2nc(N)nc(Nc3ccc(Cl)cc3)n2)C1 (configuration not stated) | -0.508 |
| COc1ccc2nc(/N=C\N(C)C)sc2c1 | 0.401 |
| Cc1ccc(-c2nnc3c4ccccc4c(C)nn23)cc1S(=O)(=O)N1CCN(C)CC1 | -0.999 |
| COc1cccc(C(=O)Nc2nnc(-c3cccs3)o2)c1 | 0.124 |
| COC1(c2ccccc2)NC(=S)NN=C1c1ccccc1 (configuration not stated) | 0.721 |
| Cc1ccc2c(c1)NC(=O)CC(c1ccccc1)=N2 | 8.23 (active) |
| O=C(N/N=C/c1ccco1)c1ccncc1 | 0.0764 |
| C=CCN1C(=O)/C(=C2/Sc3ccccc3N2C)SC1=Nc1ccccc1C | -0.792 |
| Cc1sc2ncnc(N=Nc3c(O)[nH]c4ccccc34)c2c1C | -0.0288 |
| CC(C)=C1SC(N2CCN(c3cccc(C(F)(F)F)c3)CC2)=NC1=O | -0.205 |
| COc1ccc(/C=N/n2c(N)nc(-c3ccccc3)c2-c2ccccc2)cc1 | -0.377 |
| COc1cc(Nc2nc(SCC#N)nc3ccccc23)cc(OC)c1OC | 2.31 |
| COc1ccc(N2CCN(CCCNC(=O)Nc3ccccc3)CC2)cc1 | 0.121 |
| Cc1ccnc(NC(=S)NC(=O)c2ccco2)c1 | 2 |
| CCCCn1c(-c2csc3c2CCC(C)C3)n[nH]c1=S (configuration not stated) | 7.55 (active) |
